# Pin1 inh – qHTS Assay to Find Inhibitors of Pin1 | Peptidyl-prolyl cis-trans isomerase NIMA-interacting 1 (Homo sapiens), Q13526 | Pin1 FP peptide displacement, HiFluor488, 10 min | Potency, µM (top dose mostly 115 µM), without a hit: at the highest dose activity, negative = inhibition, actives largely listed as inhibitors | hit rate 0.009% among 390,000 | AID 504891, 2011; active = well fitted inhibition curve with a large enough effect in the polarisation, with a control signal flat, not every such curve was filed as active; inconclusive = small, poorly fitted or top-dose-only effect, or effect the other way, or a change in a side signal; inactive = no such curve, though single readings can be large or run the other way; the % refers to the polarisation; also: potency is read from the fitted curve at half-maximal effect; % is scaled to controls: 0 for no effect and ±100 for the full control effect
# Target sequence (Q13526 whole entry, looked up): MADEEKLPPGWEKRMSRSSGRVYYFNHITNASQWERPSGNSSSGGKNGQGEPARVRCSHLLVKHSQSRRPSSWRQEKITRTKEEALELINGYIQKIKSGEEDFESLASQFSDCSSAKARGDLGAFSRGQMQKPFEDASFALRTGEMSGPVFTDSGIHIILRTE
# PI4K2A block – qHTS for small molecular inhibitors of PI4K2A | hit rate 0.13% among 420,000 | activity change, negative = inhibition, % at 76.9 µM | purified PI4K2A, ADP-Glo luminescence, 1 h; stronger effect = lower value | Phosphatidylinositol 4-kinase type 2-alpha (Homo sapiens), Q9BTU6; in the data active = activity change below about -50%; inconclusive = mostly about -30% to -49%;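 also: -100% = wells without enzyme as full effect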
#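 ADP-Glo luminescence measured ADP generated by PI4K2A enzyme (4 ug/mL before mixing) with 1.2 mM PI substrate (pre-mix) and 300 microM ATP (pre-mix). Tris pH7.5 buffer with MgCl2, Triton X-100; 1 h reaction at ambient temperature.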
# PGK inhibitor – qHTS Assay to Find Inhibitors of Phosphoglycerate Kinase. Phosphoglycerate kinase, glycosomal (Trypanosoma brucei brucei), P07378. PGK/GAPDH coupled, Kinase-Glo luminescence, 60 min. Potency, µM (doses to about 57.5 µM), inactives show top-dose activity change, negative = inhibition, hits mostly inhibitors. hit rate 0.043% among 380,000. AID 602233, 2012; also: potency is read from the fitted curve at half-maximal effect; % is scaled to controls: 0 for no effect and ±100 for the full control effect; nearly all actives have a fitted effect of over 60% in size
#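 Luminescent ATP detection (Kinase-Glo Plus) follows a 60-minute room-temperature incubation, with wells lacking PGK as controls. Buffer: 100 mM TEA (pH 7.6), 5 mM MgCl2, 0.01% Tween-20. Coupling enzyme GAPDH (100 nM final) supplies unstable 1,3-BPG in-well.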
# Tb PFK inh-1 – qHTS Assay to Find Inhibitors of T. brucei phosphofructokinase; T. brucei PFK, ADP-Glo luminescence; AID 485367, 2010; Potency, µM (titrated, usually from 57.5 µM), for the others: at the top dose activity, negative = inhibition, usual class: inhibitors; ATP-dependent 6-phosphofructokinase (Trypanosoma brucei brucei), O15648; hit rate 0.17% among 330,000;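 also: potency is read from the fitted curve at half-maximal effect; 0% = uninhibited 1x PFK enzyme wells and -100% = no-enzyme wells; nearly all actives have a fitted effect of over 60% in size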
#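 1.25 nM PFK with 0.5 mM F6P and 0.1 mM ATP in 0.1 M TEA pH 8.0, 5 mM MgCl2, incubated 45 min at room temperature; ADP measured by ADP-Glo luminescence; compounds titrated up to 57 uM.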
# PI5P4K alpha inh – qHTS for Inhibitors of phosphatidylinositol 5-phosphate 4-kinase (PI5P4K). Phosphatidylinositol 5-phosphate 4-kinase type-2 alpha (Homo sapiens), P48426. AID 652105, 2013. max response, %. PI5P4Kalpha enzyme, ADP-Glo luminescence, 60 min; stronger effect = lower value. hit rate 1.2% among 330,000; active = max response of -50% or lower; inconclusive = between -30% and -50%; inactive = -30% or higher; also: value at the top dose of about 77 µM; % is scaled to controls: 0 for no effect and ±100 for the full control effect
#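 ADP-Glo luminescence end-point after a 60 min room-temperature kinase reaction. PI5P4Kalpha and substrate in HEPES pH 7.4 buffer with EGTA, 0.1% CHAPS and 5% DMSO; ATP at 5 microM final.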
# TbPFK ATP – Tb PFK orthogonal confirmatory assay using ATP depletion (Kinase-Glo Plus) as an alternative measure of Tb PFK activity: Hit Validation. hit rate 47% among 1,100. Potency, µM (top dose mostly 57.5 µM), for inactives: at the top dose inhibition. AID 504636, 2011. shares compounds with Tb PFK inh-1. Tb PFK enzyme, ATP depletion, Kinase-Glo Plus luminescence; calls by dose curve; also: potency is read from the fitted curve at half-maximal effect; nearly all actives have a fitted effect of over 60% in size
# Tb PFK inh-2 – Inhibitors of T. brucei phosphofructokinase: Hit Validation; Potency, µM (doses to about 57.5 µM), without a hit: at the top dose activity change, negative = inhibition, most hits filed as inhibitors; hit rate 41% among 1,100; shares compounds with Tb PFK inh-1; purified T. brucei PFK, ADP-Glo luminescence, 45 min; AID 504637, 2011;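 also: potency is read from the fitted curve at half-maximal effect; plate controls were full PFK enzyme control for no effect and no enzyme control for full effect; nearly all actives have a fitted effect of over 60% in size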
# ADP-Glo interf – qHTS for Inhibitors of PI5P4K: ADP-Glo counter assay | shares compounds with PI5P4K alpha inh | ADP-Glo detection counter-screen, luciferase luminescence, no enzyme | Potency, µM (titrated, usually from 76.9 µM), inactives show at the highest dose activity change, negative = inhibition, most hits filed as inhibitors | 1,100 tested, under 10 active | AID 743285, 2014
# * = called active by the depositor; i = inactive; ? = inconclusive; · = not tested or not shown. This excerpt belongs to a sample that is enriched for hits. Unless noted, calls follow the shape of the dose curve; as a rule, active = well fitted curve in the direction sought with a large enough effect; inconclusive = small, poorly fitted or top-dose-only effect, or another doubt; inactive = no such curve, though single readings can be large; an effect the other way counts as inactive or inconclusive.
SMILES,Pin1 inh,PI4K2A block,PGK inhibitor,Tb PFK inh-1,PI5P4K alpha inh,TbPFK ATP,Tb PFK inh-2,ADP-Glo interf
O=C(Cc1ccc(Cl)cc1)Nc1ccc(S(=O)(=O)N2CCOCC2)cc1,-1%,-1,3%,21µM*,9,9.5µM*,27µM*,·
Cn1cccc1/C=C1\C(=O)NC(=O)N(CCC2=CCCCC2)C1=O,?,-8,-4%,-6%,-21,·,·,·
COc1ccc(N=C2SC(C(N)=O)CC(=O)N2Cc2ccc3c(c2)OCO3)cc1 (configuration not stated),-2%,-2,?,?,2,1.7µM*,?,·
COC(=O)C1CCN(C(=O)c2cc(-c3ccco3)nc3ccccc23)CC1,·,-24,?,2.7µM*,-82*,?,-26%,-3%
CC(=O)c1ccc(S(=O)(=O)N2CCN(CC(=O)Nc3ccc(Cl)c([N+](=O)[O-])c3)CC2)cc1,0%,1,-2%,13µM*,-10,?,?,·
COC(=O)C1=C(c2ccc(F)cc2F)C[C@@H]2CC[C@H]1N2C(=O)NC1Cc2ccccc2C1,0%,6,-1%,-3%,-84*,·,·,-2%
O=C1NC(=O)N(c2ccccc2)C(=O)/C1=C/c1ccc(Sc2ccccc2)o1,25%,?,-6%,19%,·,·,·,·
CC1CCN(S(=O)(=O)c2ccc3c(c2)CCC(=O)N3CC(=O)Nc2cccc(C#N)c2)CC1,?,-3,14µM*,9.5µM*,·,6µM*,12µM*,·
O=C(O)CC1S/C(=N/N=C/c2ccc(-c3ccccc3[N+](=O)[O-])o2)NC1=O (configuration not stated),?,-6,-16%,?,·,-31%,?,·
COc1ccc(OCC(=O)Nc2ccc(Cl)cc2C(=O)c2ccccc2)cc1,-1%,-1,-7%,-5%,1,·,·,·
COc1cccc(N2C(=O)NC(=O)/C(=C/c3ccc4c(c3)Cc3ccccc3-4)C2=O)c1,8%,-18,-5%,0%,?,·,·,·
O=C(NCc1cccc(Cl)c1)c1ccc(N2CC3CC(C2)c2cccc(=O)n2C3)c(NC(=O)c2cccnc2)c1 (configuration not stated),-3%,-1,-10%,?,0,?,?,·
O=C(Nc1cnn(Cc2ccc(Cl)c(Cl)c2)c1)C12CC3CC(CC(C3)C1)C2,0%,-2,-6%,?,-11,?,?,·
Cc1cc(OC(C)C(=O)N[C@H](C(=O)O)c2ccccc2)c2c3c(c(=O)oc2c1)CCC3 (some centres not stated),-6%,5,-9%,1%,1,·,·,·
CCn1c(P(C)(=O)O)nc2cc(NC(=O)c3ccccc3F)ccc21,0%,-8,i,3%,2,·,·,·

# From PubChem
